Source: PubChem (The Scripps Research Institute Molecular Screening Center)
PPARg SRC2 recr: agonists of PPARg-SRC-2 recruitment, primary screen, biochemical, HTS | PPARgamma LBD-SRC-2 recruitment | activation, % at 8 µM | 0.34% of 200,000 active; in the data active means activation above about 22%
Target sequence (P37231 whole entry, looked up, the tested form may be a part): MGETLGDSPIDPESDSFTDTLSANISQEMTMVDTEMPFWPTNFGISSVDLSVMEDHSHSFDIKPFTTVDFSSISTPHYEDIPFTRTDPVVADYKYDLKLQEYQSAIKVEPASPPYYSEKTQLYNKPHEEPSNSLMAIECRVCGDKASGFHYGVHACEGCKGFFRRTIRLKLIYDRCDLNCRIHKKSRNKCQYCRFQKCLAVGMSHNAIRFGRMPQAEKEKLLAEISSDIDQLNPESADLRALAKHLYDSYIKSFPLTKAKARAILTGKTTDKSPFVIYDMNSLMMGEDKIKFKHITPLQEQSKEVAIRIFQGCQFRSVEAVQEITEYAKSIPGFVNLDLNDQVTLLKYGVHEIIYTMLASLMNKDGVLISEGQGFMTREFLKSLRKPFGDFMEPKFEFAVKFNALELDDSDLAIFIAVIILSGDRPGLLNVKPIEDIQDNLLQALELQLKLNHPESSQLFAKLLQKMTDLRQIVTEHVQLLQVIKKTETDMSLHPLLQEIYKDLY
PPARg SRC1 recr: PPARgamma agonists recruiting SRC-1 coactivator, primary screen, biochemical. AID 631, 2007. PPARgamma-SRC-1 coactivator recruitment biochemical assay. activation, % at 8 µM. 0.41% of 200,000 active; in the data active means activation above about 19%
SRC1 TRFRET art: TR-FRET detection interference compounds, primary screen, artefact control for PPARgamma SRC-1 recruitment agonists, biochemical, TR-FRET emission ratio; AID 1051, 2008; 0.34% of 99,000 active; TR-FRET ratio at 8 µM; TR-FRET detection artefact counter-screen; active compounds read high; in the data active means TR-FRET ratio above about 2300
SRC2 TRFRET art: TR-FRET signal artefacts, primary screen, artefact control for PPARgamma SRC-2 agonist project, biochemical | TR-FRET ratio at 8 µM | 0.4% of 200,000 active | TR-FRET artefact counter-screen; active compounds read high
SRC3 TRFRET art: TR-FRET detection interference compounds, artefact control for PPARgamma SRC-3 recruitment agonists, biochemical, TR-FRET ratio; TR-FRET artefact counter-screen, PPARgamma/SRC-3 format; active compounds read high; TR-FRET ratio at 8 µM; 0.39% of 99,000 active
PPARg SRC3 recr: PPARgamma agonists recruiting SRC-3 coactivator, primary screen, biochemical | Peroxisome proliferator-activated receptor gamma (Homo sapiens), P37231 | activation, % at 8 µM | AID 731, 2007 | biochemical PPARgamma/SRC-3 coactivator recruitment assay | 0.26% of 200,000 active; in the data active means activation above about 23%
PPARg SRC2 conf: agonists of PPARgamma SRC-2 coactivator recruitment, confirmation, biochemical, HTS; shares compounds with PPARg SRC3 recr; activation, % at 8 µM; biochemical SRC-2 recruitment by PPARgamma; 52% of 790 active; in the data active means activation above about 22%
PPARg SRC1 conf: PPARgamma agonists recruiting SRC-1 coactivator, confirmation, biochemical; 43% of 790 active; PPARgamma–SRC-1 coactivator recruitment biochemical assay; shares compounds with PPARg SRC3 recr; AID 1300, 2008; activation, % at 8 µM; in the data active means activation above about 20%
PPARg SRC3 ag: PPARgamma-driven SRC-3 coactivator recruitment agonists, confirmation, biochemical; shares compounds with PPARg SRC3 recr; biochemical PPARgamma-SRC-3 coactivator recruitment, agonist mode; activation, % at 8 µM; 29% of 790 active; in the data active means activation above about 24%
Numbers stand for hits; - = inactive; . = no result shown. Compounds with a hit are over-represented: about 0.9% of the library has one in this group of screens. Unless noted, no stated cut-off is given here; in the data, active means TR-FRET ratio above about 2000; inactive means the rest.

SMILES	PPARg SRC2 recr	PPARg SRC1 recr	SRC1 TRFRET art	SRC2 TRFRET art	SRC3 TRFRET art	PPARg SRC3 recr	PPARg SRC2 conf	PPARg SRC1 conf	PPARg SRC3 ag
Cc1ccc(CNC(=O)CSc2c3c(nc4cc(Cl)ccc24)CCCC3)o1	28	-	.	-	.	-	27	-	-
Cc1ccc(C(=O)OCC(=O)Nc2ccccc2Sc2ccccc2)cc1C	-	-	-	-	-	-	.	.	.
CC(=O)N1CC2([N+](=O)[O-])CN(C(C)=O)CC([N+](=O)[O-])(C1)C2(C)C	-	-	-	-	-	-	.	.	.
Cc1onc(-c2ccccc2Cl)c1C(=O)Nc1nnc(-c2ccc(Cl)cc2Cl)s1	-	22.7	.	-	.	-	31.0	22.8	-
COc1cc(C(=O)NCc2ccc3c(c2)OCO3)ccc1OCc1c(C)noc1C	25	-	.	-	.	-	-	-	-
O=C(/C=C/c1ccc2c(c1)OCO2)Nc1cccnc1	-	-	-	-	-	-	.	.	.
Cc1cccc(C(=O)NNc2ncnc3c2cnn3C)c1	-	-	-	-	-	-	.	.	.
Cc1ccsc1/C=C1\SC(N)=NC1=O	-	-	.	-	.	-	.	.	.
CN1/C(=C\C(=O)Nc2ccc(Cl)cc2)C(C)(C)c2ccccc21	-	-	-	-	-	-	.	.	.
Cc1cc(Br)c2nc3c(c(C(=O)O)c2c1)CCCCC3	98	53	3214	4070	4157	50	67	43	47
O=C(O)Cc1ccc(C(=O)c2ccc(Cl)cc2Cl)s1	-	-	-	-	-	-	.	.	.
Cn1c(-c2sc3cc(C(F)(F)F)cnc3c2-c2cccnc2)n[nH]c1=S	-	19	.	-	.	30	72	57	44
CN(C)c1ccc(/C=C/c2ccc3c4ccccc4ccc3[n+]2-c2ccccc2)cc1	49	47	-	2446	2137	28	30	20	-
CC[n+]1ccc(/C=C/c2ccc(N(C)C)cc2)c2ccccc21	109.2	149.3	4146	4436	4546	124.8	159.9	119.0	105.0
CSc1oc(-c2ccccc2)nc1S(=O)(=O)c1ccc(C)cc1	26	-	-	-	2062	-	25	20	-
Cc1ccc2[nH]c3c(c2c1)SC(C)(C)CC3=O	-	-	-	-	-	-	.	.	.
CCOC(=O)C1(Cc2ccc(Cl)cc2)CCN(C(=O)c2sc(C)nc2C)CC1	-	-	-	-	-	-	.	.	.
COc1ccc2cc(C#N)c(SCC(=O)NNC(=O)Cc3ccccc3)nc2c1	48.6	31.8	.	2781	.	-	54.3	41.9	37.3
O=C(c1ccc(F)cc1)C1CCN(C(=S)NCC2CCCO2)CC1 (stereo not drawn)	-	-	-	-	-	-	.	.	.
Cc1cc(C)n(-c2ccc(C(=O)OCC(=O)c3ccc(Br)s3)cc2)n1	27.6	20.5	.	3035	.	35.6	29.5	22.0	-
COc1ccc(C(=O)NCc2ccc3c(c2)cc(C)n3C)cc1OC	-	-	-	-	-	-	.	.	.
Cc1cc(C(=O)OCC(=O)c2ccc(Br)s2)c(C)o1	-	20	.	-	.	31	41	30	30
CC(=O)C1=C(O)C(=O)N(CCc2c[nH]c3ccccc23)C1c1cccc(O)c1 (stereo not drawn)	-	-	.	-	.	-	.	.	.
CCN(CC)c1ccc(NC(=O)c2cnn(CC)c2)cc1	22	-	.	-	.	27	-	-	-
Cc1cc(SCC(=O)c2ccc3c(c2)OCO3)nc2ccccc12	37.1	20.0	.	3038	.	43.5	70.0	57.5	47.1
SMILES	PPARg SRC2 recr	PPARg SRC1 recr	SRC1 TRFRET art	SRC2 TRFRET art	SRC3 TRFRET art	PPARg SRC3 recr	PPARg SRC2 conf	PPARg SRC1 conf	PPARg SRC3 ag
Cc1ccccc1Nc1nc(-c2ccccc2)c(C(=O)Nc2cccnc2)s1	26.5	24.5	2835	1978	2456	-	44.0	35.8	26.4
Cc1ccc(NC(=S)N2CCN(Cc3ccccc3)CC2)c(C)c1	-	-	-	-	-	-	.	.	.
CCc1ccc(NC(=S)N2CCCCCCC2)cc1	-	-	-	-	-	-	.	.	.
COCc1cc(C)nc2sc3c(=O)oc(C)nc3c12	-	19.5	.	-	.	-	-	-	-
CCOc1ccc(CCNC(=O)CSc2nnnn2C)cc1OCC	-	-	-	-	-	-	.	.	.
CCOC(=O)C1=C(C)OC(N)=C(C#N)C1c1cc2cc(C)ccc2nc1N1CCCCC1 (stereo not drawn)	40.2	38.2	.	2305	.	61.8	62.3	44.0	42.0
O=C(COC(=O)CSc1ccc2ccccc2c1)NCc1ccc2c(c1)OCO2	-	-	-	-	-	-	.	.	.
